# From PubChem BioAssay AID540256 (National Center for Advancing Translational Sciences (NCATS), 2011)
# The campaign covered roughly 300,000 compounds. About 3,700 (1.2%) were called active. Inconclusive results (about 20%) are left out. Calls come from the whole dose curve; tested in HEK293 cells. The sample as a whole holds a higher share of actives than the screen did.
# Assay: qHTS for Inhibitors of binding or entry into cells for Lassa Virus; note: nearly all actives have a fitted effect of over 50% in size
# Details: Lassa virus pseudotype entry inhibition, cell reporter; series mostly up to 37.9 µM; activity change, negative = inhibition: at the top concentration
# % is set by controls: 0 for no effect and ±100 for the full control effect; potency is the fitted concentration of half-maximal effect.
Compound,Potency,"activity change, negative = inhibition"
COc1cc(/C=C/C2=CC(C)(C)NC(=S)N2)cc(OC)c1OC,–,-7.97% [at 46.1 µM] (inactive)
C/C(=N\NC(=S)Nc1ccc(C)cc1)c1cc2ccccc2o1,6.51 µM (active),–
CC1=CC(C)(C)Nc2ccc(OC(=O)C(Cc3ccccc3)N3C(=O)C4CCCCC4C3=O)cc21 (stereo not drawn),1.12 µM (active),–
CN(C)S(=O)(=O)c1cccc(NC(=O)Cc2ccsc2)c1,2.82 µM (active),–
NS(=O)(=O)c1ccc(CNC(=O)c2cccc(S(=O)(=O)N3CCc4ccccc43)c2)cc1,–,5.39% (inactive)
Cc1ccc(S(=O)(=O)n2oc(=O)c(C3CCCCC3)c2N)cc1,–,0% [at 46.1 µM] (inactive)
O=C(Nc1nc2ccc([N+](=O)[O-])cc2s1)c1ccncc1,–,27.1% [at 46.1 µM] (inactive)
CNN/C(N=Cc1ccc([N+](=O)[O-])s1)=N\S(=O)(=O)c1cc(C)c(Cl)cc1SCc1ccccc1,–,-0.987% (inactive)
O=C(c1ccc(F)c(S(=O)(=O)N2CCOCC2)c1)N(CCc1ccccc1)Cc1ccccc1,–,-2.24% (inactive)
O=C(c1c(Cl)nc2sccn12)N1CCCc2ccccc21,–,13% (inactive)
CCOc1ccc(CN2CCNC(=O)C2CC(=O)NCCCC2CCCC2)cc1 (stereo not drawn),–,-20.2% (inactive)
Fc1ccc2[nH]c3c(N4CCN(Cc5ccc6c(c5)OCO6)CC4)ncnc3c2c1,15.8 µM (active),–
O=[N+]([O-])c1cc(S(=O)(=O)Nc2cccc(Cl)c2)ccc1N=Nc1c(O)[nH]c2ccccc12,11.2 µM (active),–
COc1ccc(C(=O)Nc2ccccc2C(=O)NCc2ccco2)cc1,–,-0.689% [at 46.1 µM] (inactive)
Cc1ccccc1NC(=O)Cn1cc(C(=O)C2CC2)c2ccccc21,–,9.91% [at 46.1 µM] (inactive)
c1ccc2c(c1)OCC(CNc1ncnc3nc[nH]c13)O2 (stereo not drawn),–,9.89% (inactive)
CC(Sc1nc2ccccc2c(=O)n1Cc1ccco1)C(=O)c1ccccc1 (stereo not drawn),4.11 µM (active),–
CC1CCN(C2=NC(=O)/C(=C/c3ccc(O)cc3)S2)CC1,–,-27.1% (inactive)
COCCn1c(SC(C)C(=O)NC2CC2)nnc1-c1cccc(C)c1 (stereo not drawn),–,-8.47% [at 46.1 µM] (inactive)
CC(=O)Nc1cccc(/C(C)=N/NC(=O)c2ccccc2Cl)c1,–,1.02% (inactive)
COc1cccc(NC(=O)c2ccc3c(SCC(=O)O)c4c(nc3c2)CCCC4)c1,–,17.5% [at 46.1 µM] (inactive)
CN(CCc1ccccn1)C1CCCN(S(=O)(=O)c2ccccc2Cl)C1 (stereo not drawn),–,-13.5% [at 46.1 µM] (inactive)
Cc1cccc(N2CCN(C(=O)c3cc4c(=O)[nH]c5ccccc5c4n3C)CC2)c1C,–,3.45% (inactive)

Compound,Potency,"activity change, negative = inhibition"
COc1ccc2nc(Nc3nc(-c4ccncc4)cs3)sc2c1,–,-4.91% [at 46.1 µM] (inactive)
O=C(c1ccco1)n1nc(-c2ccc(Cl)cc2)nc1NCc1ccccc1,–,16.4% [at 46.1 µM] (inactive)
CC(Nc1nc(C(F)(F)F)nc2ccccc12)c1cccs1 (stereo not drawn),–,-11.1% (inactive)
COc1cc(C2C(C(=O)c3cccs3)=C(O)C(=O)N2CCN2CCOCC2)ccc1OCCC(C)C (stereo not drawn),–,-8.18% [at 46.1 µM] (inactive)
O=C(Nc1cccc(C(=O)NC2CC2)c1)c1ccc(F)c(S(=O)(=O)N2CCOCC2)c1,–,2.79% (inactive)
O=C(NCCS(=O)(=O)N1CCN(c2ccc(F)cc2)CC1)c1ccc2c(c1)OCO2,–,-11.9% (inactive)
NS(=O)(=O)c1ccc(CCNc2nc(C(F)(F)F)nc3ccccc23)cc1,–,-9.35% (inactive)
Nc1cccnc1Sc1ccccc1,–,6.71% (inactive)
COc1ccc(/C=N/NC(=O)c2cc(-c3cccc(C)c3)nc3ccccc23)cc1O,7.08 µM (active),–
S=C(NCC1COc2ccccc2O1)Nc1ccc(Br)cc1 (stereo not drawn),–,3.35% (inactive)
Cc1cc(=O)[nH]c(SCc2ccc(Cl)cc2)n1,–,-0.267% (inactive)
O=C(O)CCCCc1nc2ccccc2s1,–,-0.106% (inactive)
COc1ccc(-c2cc(C(=O)N(C)Cc3ccccc3)c3ccccc3n2)cc1,10 µM (active),–
O=C(Nc1ccc(O)cc1)c1ccc(NC(=O)c2ccco2)cc1,–,18.5% (inactive)
COc1cc(C(=O)CCc2ccc3c(c2)OCO3)cc(OC)c1OC,–,-0.612% [at 46.1 µM] (inactive)
NC(N)=N/N=C/c1ccc(Cl)c([N+](=O)[O-])c1,–,10.6% (inactive)
CCOc1cc(C(=O)NCCc2csc3nc(-c4ccc(C)cc4)nn23)cc(OCC)c1OCC,–,12.3% [at 46.1 µM] (inactive)
O=C(CN1C(=O)NC2(CCCCC2)C1=O)NCCc1c[nH]c2ccccc12,–,-1.27% (inactive)
CS(=O)(=O)N(CC(=O)N1CCc2ccccc2C1)c1ccc(Br)cc1,–,-2.02% (inactive)
CCC1(C)Cc2c(sc3[nH]c(=S)n(Cc4ccccc4)c(=O)c23)CO1 (stereo not drawn),5.62 µM (active),–
CCNC(=O)CCc1nc(-c2ccc(C(C)(C)C)cc2)no1,11.2 µM (active),–
CCN(c1ccccc1)S(=O)(=O)c1ccc(NC(=O)C(C)(C)C)cc1,14.6 µM (active),–
COC(=O)c1ccc(CSc2ccccc2C)o1,–,18.4% (inactive)

Compound,Potency,"activity change, negative = inhibition"
O=C(O)CN1CCN(C(c2ccccc2)c2ccccc2)CC1,–,1.74% [at 46.1 µM] (inactive)
CN1CCN(c2ccc(S(=O)(=O)Nc3ccccc3)cc2[N+](=O)[O-])CC1,–,-6.99% (inactive)
O=C(NCCc1ccco1)c1ccc(OCc2cn3ccccc3n2)cc1,–,-12.7% [at 46.1 µM] (inactive)
COc1cccc2sc(NNC(=O)c3nc4ccccc4s3)nc12,–,-3.86% (inactive)
Cc1ccc(S(=O)(=O)NCCC(=O)OCC(=O)N(C)c2ccccc2)cc1,–,6.99% [at 46.1 µM] (inactive)
CC(=O)CSc1nc(CCc2ccccc2)c(C#N)c(=O)[nH]1,–,-8.72% [at 46.1 µM] (inactive)
Cc1cc(Br)ccc1NC(=O)c1cnc(N2CCN(c3ccccn3)CC2)c2ccccc12,16.4 µM (active),–
O=c1[nH]c(CCl)nc2cc(-c3ccc(Cl)cc3)sc12,10 µM (active),–
Cc1ccc2nc(NC(=O)C3CSC4(C)CCC(=O)N34)sc2c1 (stereo not drawn),–,16.4% (inactive)
COc1ccc(CCNC(=O)C(Sc2ccccn2)c2ccccc2)cc1OC (stereo not drawn),–,-5.66% (inactive)
Oc1[nH]c2ccccc2c1N=Nc1c(F)c(F)c(F)c(F)c1F,–,13.9% (inactive)
Cc1ccc(NC(=O)N2CCC(c3nc4c(nnn4Cc4c(F)cccc4Cl)c(=O)[nH]3)CC2)cc1,–,-7.82% (inactive)
O=C(Nc1ncccc1O)c1ccc(S(=O)(=O)N2CCCCCC2)cc1,–,10.4% (inactive)
CS(=O)(=O)c1ccc2nc(NC(=O)c3ccc(N4CCCC4=O)cc3)sc2c1,–,14% (inactive)
Cc1cccc(N2CCN(C(=O)CCSCc3ccccc3F)CC2)c1C,–,-19.8% [at 46.1 µM] (inactive)
CC(C)(C)c1ccc(C(=O)NCCn2c(N)c(C#N)c3nc4ccccc4nc32)cc1,–,-18.7% (inactive)
CCOC(=O)C1CCN(C(=O)CN2C(=O)NC(C)(c3ccc4cc(OC)ccc4c3)C2=O)CC1 (stereo not drawn),–,-0.475% [at 46.1 µM] (inactive)
CCN(C(=O)CSc1cccc[n+]1[O-])c1ccccc1,–,-2.75% (inactive)
COc1cc2c(cc1O)[C@H](Cc1ccc(Oc3cc(C[C@@H]4NCCc5cc(OC)c(O)cc54)ccc3O)cc1)NCC2,–,3.88% (inactive)
NC(=S)NN=C1CCCC(C(F)(F)F)C1 (stereo not drawn),–,8.5% (inactive)
N/C(=N\OC(=O)Nc1ccc(Cl)c(Cl)c1)c1ncc(C(F)(F)F)cc1Cl,–,-1.23% (inactive)
c1ccc(-c2cc3c(NCC4COc5ccccc5O4)ncnc3s2)cc1 (stereo not drawn),11.6 µM (active),–
